The nature of experiment [1]: qHTS assay to identify small molecule agonists of the peroxisome proliferator-activated receptor delta (PPARd) signaling pathway - cell viability counter screen (AID 743211). Also: nearly all actives have a fitted effect of over 55% in size. In a few lines: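 Tox21 library compounds, delivered in DMSO, were incubated 17 h with PPARd-bla HEK293H cells; cytotoxicity was taken from CellTiter-Glo luminescence read 30 min after reagent addition.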
For orientation: In qHTS, concentration-response curves come from the screen itself.

The target in experiment [2] is Peroxisome proliferator-activated receptor delta (Homo sapiens) (UniProt Q03181). Nature of the experiment: qHTS assay to identify small molecule agonists of the peroxisome proliferator-activated receptor delta (PPARd) signaling pathway (AID 743212; calls by dose curve). In outline:
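HEK293H PPARd-bla cells; 5 h preincubation 37 C/5% CO2; compound (DMSO) 37 C; LiveBLAzer B/G FRET substrate 2 h RT; fluorescence intensity.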

A short description of experiment [3]: qHTS assay to identify small molecule antagonists of the peroxisome proliferator-activated receptor delta (PPARd) signaling pathway - cell viability counter screen (AID 743213). Also: nearly all actives have a fitted effect of over 50% in size. In a few lines:
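Viability counter-screen, qHTS format: PPARd-bla HEK293H, L165041 300 nM final, 17 h compound exposure at 37 C, CellTiter-Glo luminescence after 30 min RT.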

In experiment [4] the target is Peroxisome proliferator-activated receptor delta (Homo sapiens) (UniProt Q03181). Nature of the experiment: qHTS assay to identify small molecule antagonists of the peroxisome proliferator-activated receptor delta (PPARd) signaling pathway (AID 743215; active = well fitted inhibition curve with a large enough effect in the signal ratio in the repeat runs, not every such curve was filed as active; the % refers to the signal ratio;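 also: cells stimulated with agonist L165041 at 300 nM final during compound exposure; series mostly up to about 62 µM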). In a few lines:
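PPARd-bla HEK293H cells (UAS-bla reporter) preincubated 5 h, then given compound plus 300 nM final L165041 agonist for 17 h at 37 C. Beta-lactamase activity read by LiveBLAzer B/G FRET substrate fluorescence after 2 h at room temperature.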

The target of experiment [5] is Bile acid receptor (Homo sapiens) (UniProt Q96RI1). Nature of the experiment: qHTS assay to identify small molecule antagonists of the farnesoid-X-receptor (FXR) signaling pathway (AID 743217; active = well fitted inhibition curve with a large enough effect in the signal ratio in the repeat runs, not every such curve was filed as active; the % refers to the signal ratio). In a few lines: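 FXR-UAS-bla HEK 293T cells (beta-lactamase reporter) given compound plus chenodeoxycholic acid (50 uM final), 16 h at 37C. LiveBLAzer B/G FRET substrate added for 2 h at room temperature; fluorescence read.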

Experiment [6] can be described thus: qHTS assay to identify small molecule agonists of the farnesoid-X-receptor (FXR) signaling pathway - cell viability counter screen (AID 743218). Also: nearly all actives have a fitted effect of over 45% in size. Also: potency is read from the fitted curve at half-maximal effect. In a few lines: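 FXR-UAS-bla HEK 293T cells exposed to compounds for 16 h at 37C. Cytotoxicity read in the same wells by CellTiter-Glo luminescence after 30 min at room temperature, following the beta-lactamase FRET read.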

In experiment [7] the target is Bile acid receptor (Homo sapiens) (UniProt Q96RI1). The experiment can be described thus: qHTS assay to identify small molecule agonists of the farnesoid-X-receptor (FXR) signaling pathway (AID 743220; active = well fitted activation curve with a large enough effect in the signal ratio in the repeat runs, not every such curve was filed as active; the % refers to the signal ratio). In outline: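 Beta-lactamase reporter under UAS control in GeneBLAzer FXR HEK 293T cells (5000/well) measured with LiveBLAzer FRET substrate after 2 h at room temperature. Compound exposure lasted 16 h at 37C.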

Experiment [8] is described as follows: qHTS assay to identify small molecule antagonists of the farnesoid-X-receptor (FXR) signaling pathway - cell viability counter screen (AID 743221; active = well fitted cell-killing curve with a large enough effect in the repeat runs, not every such curve was filed as active; also: nearly all actives have a fitted effect of over 50% in size). In outline:
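Cytotoxicity is taken from ATP luminescence (CellTiter-Glo, 30 min, room temperature) in FXR-bla HEK 293T cells previously incubated 16 h at 37 C with compound and chenodeoxycholic acid at 50 uM final.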

For experiment [9], the target named is Vitamin D3 receptor (Homo sapiens) (UniProt P11473). The experiment can be described thus: qHTS assay to identify small molecule agonists of the vitamin D receptor (VDR) signaling pathway (AID 743222; calls by dose curve). In outline:
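VDR-bla cells plated 4 h at 37 C, then exposed to compounds for 16 h at 37 C. Beta-lactamase reporter activity measured by fluorescence after 2 h room-temperature loading with LiveBLAzer B/G FRET substrate.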

Experiment [10] can be described thus: qHTS assay to identify small molecule agonists of the vitamin D receptor (VDR) signaling pathway - cell viability counter screen (AID 743224). Also: series mostly up to about 63 µM; nearly all actives have a fitted effect of over 50% in size. In a few lines: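 VDR-bla cells, 4 h after plating, exposed to compounds for 16 h at 37C; viability then read in the same wells as CellTiter-Glo luminescence after 30 min at room temperature, following the bla FRET read.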

A short description of experiment [11]: qHTS assay to identify small molecule antagonists of the vitamin D receptor (VDR) signaling pathway - cell viability counter screen (AID 743225). Also: nearly all actives have a fitted effect of over 50% in size. In outline:
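Same-well multiplex: following 16 h treatment of HEK 293T cells carrying a UAS-driven beta-lactamase reporter with compound and agonist (3 nM final), and a 2 h FRET substrate step, CellTiter-Glo was added and luminescence read after 30 min.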

Experiment [12] in a line: qHTS assay to identify small molecule agonists of the NFkB signaling pathway (AID 1159509; active = well fitted curve in the direction sought with a large enough effect in the signal ratio in the repeat runs, not every such curve was filed as active; the % refers to the signal ratio; also: series mostly up to about 61 µM). In a few lines:
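NFkB-bla ME-180 cells carry a beta-lactamase reporter under an NF-kB response element. They were plated overnight, then exposed to compounds for 5 h at 37 C. Read-out is LiveBLAzer FRET after 1.5 hr at room temperature (405 nm excitation; 460/530 nm emission).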

Experiment [13] can be described thus: qHTS assay to identify small molecule agonists of the NFkB signaling pathway - cell viability counter screen (AID 1159515; calls by dose curve; also: nearly all actives have a fitted effect of over 55% in size; also: potency is read from the fitted curve at half-maximal effect). In a few lines:
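NFkB-bla ME-180 cells, 2,000/well, plated overnight at 37 C; compound added for 5 hr at 37 C. Viability read in the same wells as the bla reporter, by CellTiter-Glo luminescence after 30 min at room temperature.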

Experiment [14] can be described thus: qHTS assay to identify small molecule agonists of the endoplasmic reticulum stress response signaling pathway - cell viability counter screen (AID 1159517; calls by dose curve). In outline:
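HeLa cells carrying an ESRE-driven beta-lactamase reporter receive compound for 5 hr at 37 C. Cell viability is then gauged with CellTiter-Glo by luminescence, 30 min at room temperature.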

The nature of experiment [15]: qHTS assay to identify small molecule antagonists of the retinoid-related orphan receptor gamma (ROR-gamma) signaling pathway - cell viability counter screen (AID 1159520). Also: nearly all actives have a fitted effect of over 50% in size. In outline:
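Cytotoxicity was read from cellular ATP (CellTiter-Glo luminescence) after 16 hr at 37 C with 1 uM doxycycline induction. The inducer was added 2 hr after compound transfer to Tet-on ROR gamma CHO cells.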

In experiment [16] the target is Nuclear receptor ROR-gamma (Homo sapiens) (UniProt P51449). The experiment can be described thus: qHTS assay to identify small molecule antagonists of the retinoid-related orphan receptor gamma (ROR-gamma) signaling pathway (AID 1159521). In a few lines:
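Inducible-expression reporter assay: doxycycline (1 uM final) switched on RORγ in CHO cells bearing a ROR response element-luciferase construct, with test compounds present from 2 h beforehand. Decreased luminescence after 16 h defined antagonist activity.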

Experiment [17] in a line: qHTS assay to identify small molecule agonists of the AP-1 signaling pathway - cell viability counter screen (AID 1159525; calls by dose curve; also: nearly all actives have a fitted effect of over 55% in size). In a few lines:
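Luminescent ATP readout (Cell Titer Glo, 30 min RT), normalised to DMSO and tetra n-octyl ammonium bromide controls. Cells were ME-180 AP-1-bla in 0.5% dialyzed FBS Opti-MEM, with a 5 h, 37 °C compound exposure.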

The nature of experiment [18]: qHTS assay to identify small molecule agonists of the AP-1 signaling pathway (AID 1159526; calls by dose curve).
The target in experiment [19] is Vitamin D3 receptor (Homo sapiens) (UniProt P11473). Nature of the experiment: qHTS assay to identify small molecule antagonists of the vitamin D receptor (VDR) signaling pathway (AID 743223; active = well fitted inhibition curve with a large enough effect in the signal ratio in the repeat runs, not every such curve was filed as active; the % refers to the signal ratio). In outline:
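Quantitative HTS in VDR-bla reporter cells stimulated with 1alpha,25-dihydroxyvitamin D3, 3 nM final. Compound exposure 16 h, 37C, 5% CO2. Read-out: beta-lactamase FRET substrate fluorescence, 2 h RT.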

Experiment [20] is described as follows: qHTS assay to identify small molecule agonists of the endoplasmic reticulum stress response signaling pathway (AID 1159516; active = well fitted activation curve with a large enough effect in the signal ratio in the repeat runs, not every such curve was filed as active; the % refers to the signal ratio). In outline: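 CellSensor ESRE-bla HeLa cells, 1,500 per well, plated overnight, then exposed to compounds for 5 hr at 37 C. Beta-lactamase reporter read with LiveBLAzer B/G FRET substrate after 2 hr at room temperature, 405 nm excitation, 460 and 530 nm emission.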

Records with an inconclusive call do not appear. A number with no mark means an inactive call. Calls of active or inactive are those of the source. Unless noted, calls follow the shape of the dose curve; as a rule, active = well fitted curve in the direction sought with a large enough effect in the repeat runs; inconclusive = weak or mixed curves; inactive = no such curve, though single readings can be large; an effect the other way counts as inactive or inconclusive.

Sequence of Vitamin D3 receptor (Homo sapiens) (P11473 whole entry, looked up): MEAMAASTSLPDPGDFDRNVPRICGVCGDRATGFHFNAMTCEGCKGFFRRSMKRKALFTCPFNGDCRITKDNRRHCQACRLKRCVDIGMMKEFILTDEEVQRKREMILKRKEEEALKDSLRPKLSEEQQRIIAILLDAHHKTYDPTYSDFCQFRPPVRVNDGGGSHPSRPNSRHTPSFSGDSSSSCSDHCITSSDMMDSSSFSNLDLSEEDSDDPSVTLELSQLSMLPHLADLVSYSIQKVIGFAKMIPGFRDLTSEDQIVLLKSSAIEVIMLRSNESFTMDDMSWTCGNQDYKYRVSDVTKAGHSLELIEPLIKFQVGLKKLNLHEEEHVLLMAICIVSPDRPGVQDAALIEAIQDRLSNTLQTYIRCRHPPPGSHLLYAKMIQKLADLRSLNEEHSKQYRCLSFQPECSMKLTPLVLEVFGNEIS
Sequence of Bile acid receptor (Homo sapiens) (Q96RI1 whole entry, looked up): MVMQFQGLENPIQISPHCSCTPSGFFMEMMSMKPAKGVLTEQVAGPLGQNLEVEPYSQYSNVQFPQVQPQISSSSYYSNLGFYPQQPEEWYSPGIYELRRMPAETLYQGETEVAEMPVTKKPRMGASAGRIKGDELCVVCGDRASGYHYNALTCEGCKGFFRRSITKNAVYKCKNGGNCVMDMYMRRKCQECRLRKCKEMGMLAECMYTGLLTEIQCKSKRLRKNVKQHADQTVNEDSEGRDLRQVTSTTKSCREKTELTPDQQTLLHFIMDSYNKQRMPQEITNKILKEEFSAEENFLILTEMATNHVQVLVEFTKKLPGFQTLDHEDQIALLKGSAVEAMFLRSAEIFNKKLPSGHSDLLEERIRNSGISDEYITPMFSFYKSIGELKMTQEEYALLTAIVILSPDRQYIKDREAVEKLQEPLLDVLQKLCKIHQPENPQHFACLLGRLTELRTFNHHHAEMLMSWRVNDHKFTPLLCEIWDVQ
Sequence of Peroxisome proliferator-activated receptor delta (Homo sapiens) (Q03181 whole entry, looked up): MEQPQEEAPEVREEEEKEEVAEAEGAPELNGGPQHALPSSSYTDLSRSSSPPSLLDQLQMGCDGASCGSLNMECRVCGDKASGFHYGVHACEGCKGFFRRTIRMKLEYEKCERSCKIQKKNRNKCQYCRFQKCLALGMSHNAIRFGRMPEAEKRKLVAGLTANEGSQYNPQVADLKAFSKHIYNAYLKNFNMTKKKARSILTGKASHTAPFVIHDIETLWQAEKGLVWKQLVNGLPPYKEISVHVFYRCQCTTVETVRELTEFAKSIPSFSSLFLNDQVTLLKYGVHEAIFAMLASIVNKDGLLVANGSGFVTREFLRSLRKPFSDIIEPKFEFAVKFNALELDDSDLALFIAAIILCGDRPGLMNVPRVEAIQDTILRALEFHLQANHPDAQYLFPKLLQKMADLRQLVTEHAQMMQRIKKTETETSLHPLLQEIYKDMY

Turning to `Cc1oc(=O)oc1COC(=O)[C@@H]1N2C(=O)[C@@H](NC(=O)[C@H](N)c3ccccc3)[C@H]2SC1(C)C`, the Potency result in [1], in [3], in experiment [4], in [6], in experiment [7] and in [8] was “inactive” in each case. Besides, the Potency entry in experiment [10], in experiment [11], in experiment [13], in experiment [14], in experiment [15] and in experiment [16] was “inactive” in each case. In addition, the Potency entry in experiment [17] was “inactive”. Besides, the compound was classed as inactive in experiment [2], in experiment [5], in experiment [9], in [12] and in [18].
Regarding `CCN(CC)CCOc1ccccc1C(=O)CCc1ccccc1`, the outcome in experiment [5], in experiment [9], in experiment [19] and in experiment [12] was inactive. The Potency in experiment [6] is 11.9 µM (active); in [13], 12 µM (active). Moreover, the Potency entry in [7], in [10], in experiment [11], in [20] and in experiment [17] was “inactive” in each case.
Turning to `O=C(O)c1ccc(O)cc1O`, the Potency entry in experiment [1], in [3], in experiment [6], in experiment [7], in experiment [8] and in experiment [10] was “inactive” in each case. In addition, the Potency result in experiment [11], in experiment [13], in experiment [14], in experiment [15], in experiment [16] and in experiment [17] was “inactive” throughout. Further, the compound was classed as inactive in experiment [2], in experiment [5], in [9], in [19], in experiment [12] and in [18].
As for `NC(=O)c1ccccc1[N+](=O)[O-]`, the Potency result in experiment [1], in experiment [4], in [6], in experiment [8], in [10] and in experiment [11] was “inactive” in each case. Further, the Potency entry in experiment [13], in experiment [14], in experiment [15], in [16] and in experiment [17] was “inactive” each time. The compound was classed as inactive in experiment [2], in [12] and in experiment [18].
With `Cc1ccc2nc(N)[nH]c(=O)c2c1Sc1ccncc1`, the Potency result in experiment [1], in experiment [3], in [7], in experiment [8], in [10] and in experiment [11] was “inactive” throughout. Also, the Potency entry in experiment [13], in experiment [14], in experiment [15], in experiment [16] and in experiment [17] was “inactive” throughout. In addition, the compound was classed as inactive in experiment [2], in experiment [9], in [19], in experiment [12] and in experiment [18].
Turning to `Oc1cccc2[nH]ccc12`, the Potency entry in experiment [1], in [3], in experiment [4], in experiment [6], in [7] and in experiment [8] was “inactive” each time. Also, the Potency entry in experiment [10], in experiment [11], in experiment [13], in [14], in experiment [15] and in experiment [16] was “inactive” in each case. In [17], the Potency entry is “inactive”. Also, the result in [2], in experiment [5], in [9], in experiment [12] and in experiment [18] was inactive.
Take `N[C@@H](Cc1cc(I)c(O)c(I)c1)C(=O)O`: the Potency entry in experiment [1], in [3], in experiment [8], in experiment [11], in [13] and in experiment [14] was “inactive” each time. Moreover, the Potency result in [15], in experiment [16] and in [17] was “inactive” each time. Further, the result in [2], in experiment [9], in experiment [19], in experiment [12] and in experiment [18] was inactive.
Take `CC(C)OC(=O)c1ccccc1C(=O)OC(C)C`: the Potency result in [1], in experiment [3], in experiment [7], in [8], in experiment [10] and in [11] was “inactive” each time. The Potency result in [13], in experiment [14], in [15], in experiment [16] and in experiment [17] was “inactive” throughout. For the same compound, the compound was classed as inactive in experiment [2], in [5], in [9], in experiment [19], in experiment [12] and in experiment [18].

The record behind these values is PubChem BioAssay (Tox21).
